From PubChem BioAssay
Shown are actives, neighbours in structure and some others; about 2.2% of the full set was active somewhere.
TDP43 rescue: inhibitors of TDP-43 toxicity in yeast; TDP-43 expressing yeast growth rescue, BacTiter-Glo, 24 h; 1.8% of 410,000 active; Potency, µM (top dose mostly 46.1 µM), without a hit: at the highest dose growth rescue (activation), usual class: activators; also: % of control where 0% means no effect; nearly all actives have a fitted effect of over 50% in size
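Yeast cells expressing TDP-43 under galactose induction are exposed to compounds for 24 hr at 30 deg C. BacTiter-Glo luminescence measures growth, so protective compounds score as activators.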
Abeta rescue: A-beta toxicity reversal in yeast | yeast expressing A-beta42, growth rescue, OD600, 48 h; response scale: 0% DMSO, 100% iron-clioquinol control | Potency, µM (doses to about 46.1 µM), most hits filed as activators | 0.063% of 410,000 active | AID 1347071; also: nearly all actives have a fitted effect of over 55% in size
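Yeast A-beta toxicity model in growth medium with pinned compounds, 48 h at 30 C; growth read as absorbance at 600 nm. Normalized to FeCl3/clioquinol equimolar mix (positive) and DMSO (negative).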
Mito fusion act: mitochondrial division inhibition or fusion activation; 0.23% of 320,000 active; Potency, µM (highest dose often 46.1 µM), without a hit: at the top dose growth rescue (activation), usual class: activators; S. cerevisiae fusion-defective mutant growth rescue, CellTiterGlo 48 h; also: % of control where 0% means no effect; nearly all actives have a fitted effect of over 45% in size
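Compounds are tested for their ability to restore growth of mitochondrial fusion-defective yeast strains at non-permissive 37C in YPEG medium over 48 hours. Viability is quantified by luciferase luminescence.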
FUS suppressor: rescues growth of FUS-expressing yeast | 0.24% of 390,000 active | S. cerevisiae FUS-expressing, growth rescue, OD600, 24 h | Potency, µM (doses to about 76.6 µM), actives largely listed as activators;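 also: plate controls were DMSO vehicle for no effect and reference control for full effect; nearly all actives have a fitted effect of over 55% in size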
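Read-out: OD at 600 nm after 24hr at 30C, reporting rescue of FUS-induced yeast toxicity. Cells at OD 0.005 in galactose (2%) minimal medium; compounds tested in a dilution series; CP55940 titration from 92uM final as control.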
aSyn rescue: rescues yeast growth from alpha-synuclein toxicity | Potency, µM (highest dose often 46.1 µM), without a hit: at the top dose growth rescue (activation), hits mostly activators | Yeast expressing alpha-synuclein, growth rescue, BacTiter-Glo, 24 h | 0.14% of 370,000 active; also: % of control where 0% means no effect; nearly all actives have a fitted effect of over 65% in size
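Galactose-induced alpha-syn yeast (OD600=0.02, raffinose-pregrown) + pinned cpd, 24 hr, 30 deg C; growth by BacTiter-Glo luminescence. Growth restoration scores as activation.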
Numbers without * were called inactive; i = inactive; ? = inconclusive; . = no result given; [ ] = another dose, or the depositor's remark. Calls follow the shape of the dose curve; as a rule, active = well fitted curve in the direction sought with a large enough effect; inconclusive = small, poorly fitted or top-dose-only effect, or another doubt; inactive = no such curve, though single readings can be large; an effect the other way counts as inactive or inconclusive. Potency is read from the fitted curve at half-maximal effect.

SMILES	TDP43 rescue	Abeta rescue	Mito fusion act	FUS suppressor	aSyn rescue
CCCCCCCCCC[n+]1ccc(/C=C/c2ccc(N(C)C)cc2)c2ccccc21	.	.	.	.	-76.3%
COc1ccc(S(=O)(=O)N(C(=O)c2ccncc2)c2ccc3oc4c(c3c2)CCCC4)cc1	14.7%	i	11.2µM*	i	?
O=C(NC(=S)Nc1ccccc1N1CCCCC1)c1ccccc1	11.2µM*	i	-2.7%	i	-12.5%
Cc1c(Cl)ccc2sc(N3CCN(C(=O)C4CC4)CC3)nc12	31.6µM*	i	.	?	.
Cc1cc(C)c2sc(N3CCN(C(=O)C4CC4)CC3)nc2c1	12.6µM*	i	.	i	.
CC(=O)c1cccc(NC(=O)c2cnn(-c3ccccc3)c2C)c1	14.1µM*	?	-26.5%	i	0.7%
O=C1C=C(c2cccc(CO)c2)C[C@@H](c2ccc(Cl)cc2)C1	17.8µM*	i	?	i	10.9%
CC1(Cc2ccccc2F)C(=O)Nc2c(Cl)ccc(Cl)c21 (stereo not given)	2.2%	i	.	i	11.2µM*
COC(=O)c1ccc2c(c1)N(Cc1cc(C)ccc1C)C(=O)c1ccccc1S2	0.0%	i	.	i	4.2%
CC(=O)n1c(-c2ccccc2)c(-c2ccccc2)n(C)c1=O	12.6µM*	i	.	i	-7.0%
CCc1cccc2sc(N3CCN(C(=O)C4CC4)CC3)nc12	11.2µM*	i	.	i	.
Cc1cccc(C(=O)CC(=O)c2cc(Cl)ccc2O)c1	?	i	17.7%	i	?
O=C(COc1ccccc1)NC1CCCc2ccccc21 (stereo not given)	?	i	16.6%	i	0.1%
CCOc1ccc(S(=O)(=O)N(C(=O)c2ccncc2)c2ccc3oc(C)c(C(=O)OC)c3c2)cc1	18.9%	i	.	?	.
Clc1ccc(-c2nnc(-c3ccco3)nc2N2CCCCC2)cc1	?	i	11.2µM*	.	-7.5%
Cn1cnc([N+](=O)[O-])c1Sc1ccc(Br)cc1	?	i	21.0%	i	2.5%
CC(CCc1ccccc1)NC(=O)/C=C/c1ccccc1 (stereo not given)	3.0%	i[9.22 µM]	4.9%	i	0.1%
CC(OC(=O)C1CCN(c2ccc(C(F)(F)F)cn2)CC1)C(=O)Nc1cccc([N+](=O)[O-])c1 (stereo not given)	?	i	0.6%	i	-0.4%
C(=N\Nc1nc(Nc2ccccc2)nc(N2CCOCC2)n1)/c1c[nH]c2ccccc12	0.0%	i	-3.8%	28.2µM*	5.0%
Cc1nc(/C(N)=N/OC(=O)c2ccccc2Cl)c(C(F)(F)F)o1	28.2%	i	3.5%	i	-0.4%
Cn1c2ccccc2c(=O)c2c(=O)n(-c3ccc(F)cc3)c(C3CCCCC3)nc21	-23.7%	i	.	i	1.9%
COC(=O)[C@]1(CNC(=O)C(C)(C)C)CC(=O)N(C)[C@@H]1c1ccccc1	.	.	.	i	.
COc1cccc(N2CCN(C(=O)c3ccc(CS(=O)Cc4ccccc4Cl)o3)CC2)c1 (stereo not given)	-10.6%	i	-3.4%	i	-1.4%
CCOc1ccccc1N(C)C(=O)C1CCCN(c2ncnc3onc(-c4ccc(F)cc4)c23)C1 (stereo not given)	17.9%	i	.	i	.
CC[C@@H](CCCc1ccc(F)cc1)CN(Cc1ccc(OC)cc1)S(=O)(=O)c1ccc(C)cc1	.	.	.	i	.
SMILES	TDP43 rescue	Abeta rescue	Mito fusion act	FUS suppressor	aSyn rescue
Nc1nc(N)c(N=O)c(Nc2cccc(Cl)c2)n1	7.8%	i	.	i	-5.0%
COc1ccc(C2/C(=C(/O)c3ccc(Br)cc3)C(=O)C(=O)N2C)cc1OC (stereo not given)	8.7%	i	0.1%	i	-4.4%
Cc1cc(-c2ccco2)c(C#N)c2nc3ccccc3n12	3.98µM*	i	15.8%	i	0.562µM*
CCOc1cc(C(c2c(C)[nH][nH]c2=O)c2c(C)[nH][nH]c2=O)ccc1OC(=O)c1cccc([N+](=O)[O-])c1	-18.9%	i	-2.8%	35.5µM*	-0.1%
O=C(c1ccc(Cl)cc1)c1ccc(CN2C(=O)c3ccccc3C2=O)o1	14.1µM*	i	12.7%	i	10.3%
Cc1ccc(OCC(=O)Nc2ccc(Cl)c(-c3nc4ncccc4o3)c2)cc1C	17.8µM*	i	.	i	?
OCCN1CCCC12CCC(c1ccccc1)CC2 (stereo not given)	.	.	.	i	.
N/C(=N\OC(=O)CSc1ccccc1)c1cccc([N+](=O)[O-])c1	20µM*	i	4.9%	i	-0.8%
CCCCNc1ncnc2oc(-c3ccco3)c(-c3ccco3)c12	.	.	.	.	0.5%
NNC(=O)C=C1CCN(c2ncc(C(F)(F)F)cc2Cl)CC1	0.0%	i	9.8%	i	22.3%
COc1ccc(N2CCN(C(=O)Oc3ccc([N+](=O)[O-])cc3)CC2)cc1	?	i	.	i	-7.7%
COc1ccc(CN(C(=O)c2ccc(-c3ccccc3)[nH]2)C(C(=O)NCC2CCCO2)c2ccc(C)o2)cc1 (stereo not given)	11.2µM*	i	-16.0%	.	27.5%
CCOc1ccccc1C(=O)Nc1ccccc1O	14.1µM*	i	7.5%	i	-12.1%
C[C@H]1[C@@H](NCC2CCCCC2)CC[C@@]23CCCN2C(=O)CCC[C@@H]13	.	.	.	i	.
CCOC(=O)c1cnc2ccc(C)cc2c1Nc1ccc(OCc2ccccc2Cl)cc1	22.4µM*	i	.	i	.
O=C(Nc1ccc(Cl)cc1)C1Cc2c(-c3ccccc3)ccnc2O1 (stereo not given)	35.5µM*	i	.	i	?
Cc1ccc(CNC(=O)CCSCc2ccccc2F)cc1	19.2%	i	-4.9%	i	16.9%
O=C(OCc1ccccc1Cl)c1cc([N+](=O)[O-])ccc1N1CCOCC1	20µM*	i	.	i	19.1%
Cc1cccc(-n2cnc(C(=O)N3CCN(C)CC3)c2)n1	-10.2%	i	4.2%	i	1.3%
CC(=O)NC(c1ccc(F)c(F)c1)c1nc(-c2ccccc2)cs1 (stereo not given)	?	i	.	i	1.8%
OC[C@@H]1CN(Cc2ccc(F)cc2)C[C@H](n2cnc3c(N4CCCC4)ncnc32)O1	-7.2%	i	.	i	2.7%
O=Cc1c(NCCc2ccc(F)cc2)c2ccccc2[nH]c1=O	?	i	7.8%	i	-0.4%
O=C(c1ccc(COc2c(F)c(F)cc(F)c2F)o1)N1CCN(c2ccccc2)CC1	22.4µM*	i	1.4%	i	3.5%
CC(=O)c1cccc(NC(=O)C2(C)Cc3c(-c4cccc(C(F)(F)F)c4)ccnc3O2)c1 (stereo not given)	35.5µM*	i	.	?	?
Cc1ccsc1C(=O)Nc1cc(Cl)ccc1-n1cncn1	17.8µM*	i	.	i	12.7%
Cc1cc(Br)ccc1NC(=O)COC(=O)c1ccccc1OCC(N)=O	.	.	.	.	0.9%
COc1cc(OC)cc(-c2sc3ccc(OC)cc3c2C#CC(C)(C)O)c1	11.2µM*	i	15.8%	?	2.1%
CCC(=O)N1N=C(c2ccc(C)o2)CC1c1ccc(OC)cc1 (stereo not given)	21.8%	i	1.4%	i	4.0%
